The nature of experiment [1]: qHTS profiling for inhibitors of Plasmodium falciparum proliferation (AID 504749).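 For activity, negative = inhibition: 0% = DMSO vehicle and full inhibition = artemisinin control.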 For all read-outs here: nearly all actives have a fitted effect of over 60% in size. The settings on record: P. falciparum in erythrocytes, SYBR Green DNA, 72 h; for activity, negative = inhibition: at 28.7 µM (top of the series). The procedure, abridged:
(§1)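 Parasite proliferation within erythrocytes, 72 h exposure. Endpoint: SYBR Green I fluorescence after overnight lysis at room temperature. Controls: 0.29 uM artemisinin, DMSO.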

Another experiment concerns 3D7. The experiment is described as above. The settings on record: P. falciparum in erythrocytes, SYBR Green DNA, 72 h; series mostly up to 28.7 µM. A digest of the protocol:
as §1

For another experiment, the system named is 7G8. Described as above. Particulars: P. falciparum in erythrocytes, SYBR Green DNA, 72 h; series mostly up to 28.7 µM. The procedure, abridged: as §1
Another experiment relates to AA1029. Described as above. Particulars: P. falciparum in erythrocytes, SYBR Green DNA, 72 h; series mostly up to 28.7 µM. A digest of the protocol:
as §1

The next experiment has as its system AS120. Described as above. The settings on record: P. falciparum in erythrocytes, SYBR Green DNA, 72 h; series mostly up to 28.7 µM. A digest of the protocol:
as §1

A further experiment deals with ATS189. Described as above. The settings on record: P. falciparum in erythrocytes, SYBR Green DNA, 72 h; series mostly up to 28.7 µM. A digest of the protocol: as §1
The subject of another experiment is ATS95. The experiment is described as above. Particulars: P. falciparum in erythrocytes, SYBR Green DNA, 72 h; series mostly up to 28.7 µM. A digest of the protocol:
as §1

A further experiment has as its system C2A. The experiment is described as above. Particulars: P. falciparum in erythrocytes, SYBR Green DNA, 72 h; series mostly up to 28.7 µM. A digest of the protocol: as §1
A further experiment concerns CP185. The description is as above. The settings on record: P. falciparum in erythrocytes, SYBR Green DNA, 72 h; series mostly up to 28.7 µM. The procedure, abridged: as §1
For another experiment, the system named is CP191. Described as above. Particulars: P. falciparum in erythrocytes, SYBR Green DNA, 72 h; series mostly up to 28.7 µM. The procedure, abridged:
as §1

The subject of another experiment is CP192. The experiment is described as above. Particulars: P. falciparum in erythrocytes, SYBR Green DNA, 72 h; series mostly up to 28.7 µM. The procedure, abridged: as §1
Another experiment deals with CP194. The experiment is described as above. Particulars: P. falciparum in erythrocytes, SYBR Green DNA, 72 h; series mostly up to 28.7 µM. The procedure, abridged:
as §1

The test system of another experiment is CP201. The experiment is described as above. The settings on record: P. falciparum in erythrocytes, SYBR Green DNA, 72 h; series mostly up to 28.7 µM. The procedure, abridged: as §1

The structures appear in SMILES notation. Inconclusive results are not listed. Values without a mark were called inactive. Activity calls are given as the source filed them. Calls come from the whole dose curve; as a rule, active = well fitted inhibition curve with a large enough effect; inconclusive = small, poorly fitted or top-dose-only effect; inactive = flat fitted curve, though single readings scatter.
Potency is the fitted concentration of half-maximal effect.

Regarding `C[C@H]1CC[C@@H]2[C@@H](C)[C@H]3[C@H](C[C@H]4[C@@H]5CC=C6CC(O[C@@H]7O[C@H](CO)[C@H](O)[C@H](O[C@@H]8O[C@H](CO)[C@@H](O)[C@H](O)[C@H]8O)[C@H]7O[C@H]7O[C@@H](C)[C@H](O)[C@@H](O)[C@H]7O)CC[C@]6(C)[C@H]5CC[C@]34C)N2C1` (some centres not stated), the figures for the activity, negative = inhibition in experiment [1] (parasite line A) and in experiment [1] (parasite line B) were -2.66% and 12%, respectively. Also, the Potency entry in the experiment on 3D7, with 7G8, with AA1029, in the experiment on AS120, in the experiment with ATS189 and in the experiment on ATS95 was “inactive” in each case. The Potency result with C2A, with CP185, in the experiment with CP191, in the experiment with CP192, in the experiment with CP194 and in the experiment with CP201 was “inactive” in each case.
For `O=[N+]([O-])c1ccc(F)c([N+](=O)[O-])c1`, the results for the activity, negative = inhibition in experiment [1] (parasite line A) and in experiment [1] (parasite line B) were 14.6% and 11.6%, respectively. Moreover, the Potency result with 3D7, with 7G8, in the experiment on AA1029, in the experiment on AS120, in the experiment on ATS189 and with ATS95 was “inactive” throughout. In addition, the Potency entry in the experiment on C2A, in the experiment with CP185, with CP191, in the experiment with CP192, in the experiment with CP194 and with CP201 was “inactive” in each case.
With `CCC1(c2ccccc2)C(=O)NC(=O)N(C)C1=O` (configuration not stated), the activity, negative = inhibition in experiment [1] (parasite line A) is 3.95%; in experiment [1] (parasite line B), 7.56%. The Potency result with 3D7, in the experiment on AA1029, in the experiment with AS120, in the experiment with ATS95, in the experiment on C2A and in the experiment with CP185 was “inactive” in each case. Besides, the Potency entry in the experiment with CP192, with CP194 and in the experiment on CP201 was “inactive” in each case. The Potency in the experiment on 7G8 was 8.91 µM (active).
Regarding `O=C(O)C(Cl)(Cl)Cl`, the activity, negative = inhibition was 7.18% in experiment [1] (parasite line A) and 2% in experiment [1] (parasite line B). Further, the Potency entry in the experiment with 3D7, in the experiment on 7G8, in the experiment with AA1029, in the experiment on AS120, with ATS189 and with ATS95 was “inactive” throughout. The Potency entry in the experiment with C2A, with CP185, in the experiment on CP191, with CP192, in the experiment with CP194 and with CP201 was “inactive” each time.
As to `C=CCN1CCC23c4c5ccc(O)c4O[C@H]2C(=O)CC[C@@]3(O)C1C5` (some centres not stated), the results for the activity, negative = inhibition in experiment [1] (parasite line A) and in experiment [1] (parasite line B) were 8.48% and -7.58%, respectively. For the same molecule, the Potency entry in the experiment with 3D7, in the experiment with 7G8, with AA1029, in the experiment with AS120, in the experiment on ATS189 and in the experiment with ATS95 was “inactive” each time. Also, the Potency entry with C2A, in the experiment on CP185, in the experiment with CP191, in the experiment with CP192, in the experiment on CP194 and in the experiment with CP201 was “inactive” throughout.
With `O=[N+]([O-])C(Br)(CO)CO`, the activity, negative = inhibition in experiment [1] (parasite line A) was 4.06%; in experiment [1] (parasite line B), -7.41%. Moreover, the Potency entry in the experiment on 3D7, in the experiment on 7G8, in the experiment with AA1029, in the experiment with AS120, in the experiment on ATS189 and with ATS95 was “inactive” throughout. The Potency entry in the experiment with C2A, with CP185, with CP191, in the experiment on CP192, with CP194 and in the experiment on CP201 was “inactive” throughout.
In the case of `CCC1(c2ccccc2)C(=O)NC(=O)N(C(=O)c2ccccc2)C1=O` (configuration not stated), the activity, negative = inhibition was -16% in experiment [1] (parasite line A) and 9.27% in experiment [1] (parasite line B). Moreover, the Potency result with 3D7, in the experiment on AA1029, with AS120, in the experiment with ATS189, with ATS95 and in the experiment with C2A was “inactive” in each case. Further, the Potency result in the experiment on CP185, in the experiment on CP192, in the experiment on CP194 and with CP201 was “inactive” in each case. The Potency in the experiment on 7G8 is 10 µM (active).
Turning to `C#CC(C)(O)CC` (configuration not stated), the activity, negative = inhibition was 3.88% in experiment [1] (parasite line A) and -6.77% in experiment [1] (parasite line B). Further, the Potency entry with 3D7, with 7G8, with AA1029, with AS120, with ATS189 and with ATS95 was “inactive” throughout. The Potency entry in the experiment on C2A, with CP185, in the experiment with CP191, in the experiment with CP192, with CP194 and in the experiment on CP201 was “inactive” throughout.
Take `[O]=[Cd]`: the figures for the activity, negative = inhibition in experiment [1] (parasite line A) and in experiment [1] (parasite line B) were 10.1% and 8.29%, respectively. The Potency entry with 3D7, in the experiment with 7G8, in the experiment with AA1029, in the experiment on AS120, with ATS189 and in the experiment on ATS95 was “inactive” in each case. The Potency result in the experiment with C2A, in the experiment with CP185, in the experiment on CP191, in the experiment on CP192, with CP194 and in the experiment with CP201 was “inactive” each time.
On to `CCC1(c2ccccc2)C(=O)NC(=O)NC1=O`, for which the activity, negative = inhibition in [1] (parasite line A) is 5.22%; in [1] (parasite line B), 9.88%. For the same molecule, the Potency result in the experiment on 3D7, in the experiment on 7G8, with AA1029, with ATS189, in the experiment on ATS95 and in the experiment with C2A was “inactive” each time. Further, the Potency result with CP185, in the experiment on CP191, with CP194 and in the experiment on CP201 was “inactive” throughout.
`CN1[C@@H]2CC[C@H]1CC(OC1c3ccccc3CCc3ccccc31)C2` (some centres not stated): the Potency in experiment [1] (parasite line A) was 3.98 µM (active); in the experiment with 7G8, 3.98 µM (active); with AA1029, 3.55 µM (active); in the experiment with AS120, 3.55 µM (active); in the experiment with CP191, 2.51 µM (active). Besides, the Potency result in the experiment with 3D7, in the experiment on CP192 and in the experiment with CP201 was “inactive” each time.
On to `c1cc2c(c(NC3=NCCN3)c1)CCCC2`, for which the activity, negative = inhibition in experiment [1] (parasite line A) is -15.6%; in experiment [1] (parasite line B), -7.85%. The Potency entry with 3D7, in the experiment with AA1029, in the experiment on AS120, in the experiment with ATS189, with ATS95 and in the experiment on C2A was “inactive” each time. Besides, the Potency entry in the experiment on CP185 and with CP191 was “inactive” throughout.
As for `CCCC(C)(COC(N)=O)COC(=O)NC1CC1` (configuration not stated), the activity, negative = inhibition in experiment [1] (parasite line A) is 8.1%; in experiment [1] (parasite line B), 1.21%. Moreover, the Potency entry in the experiment with 3D7, in the experiment on AA1029, in the experiment on AS120, in the experiment on ATS189, with ATS95 and in the experiment on C2A was “inactive” each time. For the same molecule, the Potency result with CP185, in the experiment with CP191, in the experiment with CP192, with CP194 and with CP201 was “inactive” throughout.
For `c1ccc2sc(SNC3CCCCC3)nc2c1`, the activity, negative = inhibition in [1] (parasite line A) is 7.11%; in experiment [1] (parasite line B), 2.42%. Further, the Potency entry with 3D7, in the experiment on AA1029, with AS120, with ATS189, with ATS95 and with C2A was “inactive” in each case. Further, the Potency entry with CP185, with CP191, with CP192, with CP194 and in the experiment with CP201 was “inactive” in each case.
Take `CC12NC(Cc3ccccc31)c1ccccc12` (configuration not stated): the activity, negative = inhibition in experiment [1] (parasite line A) is -7.25%; in experiment [1] (parasite line B), 6.66%. Further, the Potency entry with 3D7, in the experiment with C2A, with CP192 and in the experiment on CP201 was “inactive” throughout. Also, in the experiment with AA1029, the Potency was 11.2 µM (active).
In the case of `CNC(=O)Oc1ccccc1C(=O)Nc1ccccc1`, the Potency in experiment [1] (parasite line B) was 11.2 µM (active); in the experiment with 7G8 it was 10 µM (active). Besides, the Potency entry in the experiment with 3D7, in the experiment on C2A, in the experiment on CP185, with CP192 and in the experiment with CP201 was “inactive” throughout.
With `CC(=O)O[C@H]1CC[C@H]2[C@@H]3CCC4=CC(=O)CCC4=C3C=C[C@]12C`, the activity, negative = inhibition in [1] (parasite line A) is 4.1%; in experiment [1] (parasite line B), 0.383%. Further, the Potency result with 3D7, in the experiment with AA1029, with AS120, in the experiment on ATS189, in the experiment on ATS95 and with C2A was “inactive” each time. Also, the Potency result in the experiment with CP185, in the experiment with CP191, in the experiment on CP192, in the experiment with CP194 and in the experiment with CP201 was “inactive” in each case.
As for `Clc1ccc(C2(Cn3cncn3)OCCO2)c(Cl)c1`, the activity, negative = inhibition in experiment [1] (parasite line A) is 8.04%; in experiment [1] (parasite line B) it was -7.5%. Also, the Potency entry with 3D7, in the experiment with AA1029, with AS120, in the experiment on ATS189, in the experiment with ATS95 and in the experiment with C2A was “inactive” in each case. For the same molecule, the Potency result with CP185, in the experiment on CP191, in the experiment with CP192, in the experiment on CP194 and in the experiment with CP201 was “inactive” in each case.
`Clc1ccc(Cl)cc1`: in experiment [1] (parasite line A), the activity, negative = inhibition is 7.27%. Also, the Potency entry in the experiment on 3D7, in the experiment on 7G8, in the experiment on AA1029, in the experiment with AS120, in the experiment on ATS189 and in the experiment with ATS95 was “inactive” throughout. Moreover, the Potency result in the experiment with C2A, in the experiment with CP185, in the experiment on CP191, in the experiment with CP192, in the experiment with CP194 and with CP201 was “inactive” in each case.

The record behind these values is PubChem BioAssay (NCATS).
